The values that follow come from PubChem BioAssay (NCATS).

Experiment [1] in a line: qHTS Assay for Lipid Storage Modulators (AID 1519; calls by dose curve; for activity change, negative = inhibition: % is set by controls: 0 for no effect and ±100 for the full control effect). The conditions noted are these: Drosophila S3 cells, BODIPY lipid droplet/cell ratio, laser cytometry, cells loaded with oleic acid. In outline: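 Cells seeded at 5,000 per well were treated with compounds over a concentration series and loaded with oleic acid (400 uM, as added). Lipid droplet fluorescence (488 nm excitation, 500-530 nm channel) was read by laser-scanning cytometry and normalized to 20 uM Triacsin C.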

Experiment [2] has as its target DNA repair nuclease/redox regulator APEX1 (Homo sapiens) (UniProt P27695). Nature of the experiment: qHTS Validation Assay for Inhibitors of the Human Apurinic/apyrimidinic Endonuclease 1 (APE1) (AID 1705;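 note: TAMRA fluorescence gain over two minutes as APE1 cuts a quenched THF abasic duplex; % is set by controls: 0 for no effect and ±100 for the full control effect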). The conditions noted are these: purified APE1 endonuclease activity, fluorescence, titration; series mostly up to 57.1 µM. In outline: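 Read-out: TAMRA fluorescence (525 nm ex, 598 nm em) from cleavage of a quenched THF abasic-site duplex, 50 nM final; activity taken as intensity change between third and first of three reads 60 s apart.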
In general terms: In qHTS, concentration-response curves come from the screen itself.

The nature of experiment [3]: Counterscreen for APE1 Inhibitors: Fluorescent Dye Displacement Validation Assay (AID 1707).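 Note: plate controls were ThO with dsDNA and no compound for no effect and ThO without dsDNA for full effect.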 The settings on record: fluorescent dye displacement from DNA; series mostly up to 57.1 µM. In outline: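 Reaction mixture of 250 nM Thiazole Orange and 50 nM double-stranded abasic-site DNA was dispensed, compounds were pin-transferred, and fluorescence was read at endpoint (480 nm ex, 540 nm em). Reduced fluorescence indicated dye displacement by DNA binding.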
On the technique in general: Counterscreens check selectivity or assay interference.

For experiment [4], the target named is Endonuclease 4 (Escherichia coli (strain K12)) (UniProt P0A6C1). Nature of the experiment: Counterscreen for APE1 Inhibitors: qHTS Validation Assay for Inhibitors of Endonuclease IV (AID 1708). Note: % is set by controls: 0 for no effect and ±100 for the full control effect. The settings on record: E. coli endonuclease IV, DNA cleavage fluorescence; series mostly up to 57.1 µM. In outline: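 The reaction buffer contained 50 mM Tris-HCl pH 7.5, 50 mM NaCl, 2 mM MgCl2, 1 mM DTT and 0.01% Tween-20. Incision of a 50 nM fluorophore/quencher THF substrate by 2 nM enzyme was measured kinetically.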

The nature of experiment [5]: qHTS for differential inhibitors of proliferation of Plasmodium falciparum line 7G8 (AID 1815).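 For activity change, negative = inhibition: plate controls were vehicle wells for no effect and reference inhibitor wells for full effect.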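 Note: parasite growth measured after three days of incubation.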 Note: potency is the fitted concentration of half-maximal effect. The conditions noted are these: Plasmodium falciparum 7G8 proliferation inhibition; series mostly up to 28.7 µM.
Experiment [6] is described as follows: qHTS for differential inhibitors of proliferation of Plasmodium falciparum line GB4 (AID 1816).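 For activity change, negative = inhibition: 0% = vehicle DMSO and -100% = reference inhibitor.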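 Note: parasite growth measured after 72 h incubation.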 Note: potency is the fitted concentration of half-maximal effect. The settings on record: Potency: Plasmodium falciparum GB4 proliferation inhibition; series mostly up to 28.7 µM.
Experiment [7] is described as follows: qHTS for differential inhibitors of proliferation of Plasmodium falciparum line 3D7 (AID 1876). Note: potency is the fitted concentration of half-maximal effect. The settings on record: P. falciparum 3D7 proliferation inhibition; series mostly up to 28.7 µM.
The nature of experiment [8]: qHTS for differential inhibitors of proliferation of Plasmodium falciparum line D10 (AID 1877).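 For activity change, negative = inhibition: plate controls were vehicle wells for no effect and reference inhibitor wells for full effect.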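 Note: parasites grown with compound for 72 h before DNA staining.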 Note: potency is the fitted concentration of half-maximal effect. The settings on record: series mostly up to 28.7 µM.
Experiment [9] can be described thus: qHTS for differential inhibitors of proliferation of Plasmodium falciparum line Dd2 (AID 1882).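 For activity change, negative = inhibition: compound exposure of 72 h on infected erythrocytes; plate controls were DMSO vehicle for no effect and 0.29 µM artemisinin for full effect.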 Note: nearly all actives have a fitted effect of over 65% in size. Note: potency is the fitted concentration of half-maximal effect. The settings on record: Potency: Plasmodium falciparum Dd2 proliferation inhibition; series mostly up to 28.7 µM. In outline: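 RBC culture, 0.3% parasitemia / 2.5% Hct final; cpd added by pin tool in DMSO; 72 h, 37 C, 5% CO2; lysis buffer + SYBR Green I, o/n RT dark; FI 485/535; norm. to artemisinin 0.29 uM and DMSO.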

A short description of experiment [10]: qHTS for differential inhibitors of proliferation of Plasmodium falciparum line W2 (AID 1883).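 For activity change, negative = inhibition: 0% = vehicle wells and -100% = control inhibitor wells.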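 Note: parasites grown with compound for 72 h before lysis and staining.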 Note: potency is the fitted concentration of half-maximal effect. The settings on record: Potency: Plasmodium falciparum W2 proliferation inhibition; series mostly up to 28.7 µM.
Experiment [11] can be described thus: qHTS for differential inhibitors of proliferation of Plasmodium falciparum line HB3 (AID 1886).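 For activity change, negative = inhibition: plate controls were vehicle for no effect and reference inhibitor for full effect.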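 Note: parasites grown with compound for 72 h before SYBR Green readout.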 Note: potency is the fitted concentration of half-maximal effect. The conditions noted are these: Potency: Plasmodium falciparum HB3 proliferation inhibition; series mostly up to 28.7 µM.
Experiment [12] concerns the target Ferritin light chain (Equus caballus) (UniProt P02791). Nature of the experiment: qHTS Validation Assay for Identification of Novel General Anesthetics (AID 2323). Note: % is set by controls: 0 for no effect and ±100 for the full control effect. The conditions noted are these: horse apoferritin, anesthetic-site fluorescent probe displacement; series mostly up to 76.9 µM. In outline: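 10 uM horse-spleen apoferritin + 1-AMA (50% saturated, PBS); cpd pin-transferred, 10 min RT. Ex 380/Em 535 nm endpoint. Activity normalized between free 1-AMA and 1-AMA/apoferritin; 4-parameter Hill fit of concentration-response.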

For experiment [13], the target named is ATP-dependent DNA helicase Q1 (Homo sapiens) (UniProt P46063). Nature of the experiment: qHTS Validation Assay for Inhibitors of RecQ-Like Dna Helicase 1 (RECQ1) (AID 2353).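 Note: plate controls were DMSO vehicle for no effect and enzyme-free control for full effect.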 The settings on record: recombinant RECQ1 helicase DNA unwinding assay; series mostly up to 25.6 µM. In outline: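 RECQ1T1 50 nM; forked duplex (20 bp + 30-nt ss tails) 200 nM, ATP 2 mM final; pH 8.0, 2 mM MgCl2, 2.5 ug/ml poly(dI-dC); 15 min compound preincubation; discontinuous kinetic read over 2 h at RT.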
ATP-dependent DNA helicase Q1 (Homo sapiens), sequence (P46063 whole entry, looked up): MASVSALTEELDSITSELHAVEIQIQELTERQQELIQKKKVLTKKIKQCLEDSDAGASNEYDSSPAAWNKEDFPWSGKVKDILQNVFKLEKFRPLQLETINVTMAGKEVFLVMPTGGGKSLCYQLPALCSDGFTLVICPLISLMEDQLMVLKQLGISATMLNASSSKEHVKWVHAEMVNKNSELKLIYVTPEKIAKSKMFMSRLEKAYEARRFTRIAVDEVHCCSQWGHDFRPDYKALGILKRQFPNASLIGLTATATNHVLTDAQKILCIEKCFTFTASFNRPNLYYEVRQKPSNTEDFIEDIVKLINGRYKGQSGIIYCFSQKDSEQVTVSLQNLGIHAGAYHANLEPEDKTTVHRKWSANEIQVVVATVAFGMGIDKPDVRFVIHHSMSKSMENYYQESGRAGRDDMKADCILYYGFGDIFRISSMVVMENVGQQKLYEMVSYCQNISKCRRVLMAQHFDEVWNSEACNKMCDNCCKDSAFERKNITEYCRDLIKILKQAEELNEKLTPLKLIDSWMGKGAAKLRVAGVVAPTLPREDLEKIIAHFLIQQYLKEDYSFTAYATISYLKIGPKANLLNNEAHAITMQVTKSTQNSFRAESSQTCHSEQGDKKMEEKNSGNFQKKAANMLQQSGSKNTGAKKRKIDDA

Experiment [14] in a line: Cytometric Cell-Based qHTS for Inhibitors of the mTORC1 Signaling Pathway in MEF (Tsc2-/-, p53-/-) Cells (AID 2660).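 Note: percent of cells above a phospho-rpS6 to PI ratio cutoff in each well; plate controls were DMSO for no effect and rapamycin for full effect.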 The settings on record: mTORC1 pathway cytometry; series mostly up to 38.3 µM. The gist of the method: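 Tsc2-/-, p53-/- MEFs (empty vector) exposed to compound 24 h at 37 C, fixed, stained with Alexa-488 anti-phospho-rpS6 Ser235/236 and propidium iodide. Acumen laser scanning; phospho-S6/PI ratio thresholded against 7.5 nM rapamycin, reported as % positive cells.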

A short description of experiment [15]: High Content Imaging Cell-Based qHTS for Inhibitors of the mTORC1 Signaling Pathway in MEF (Tsc2-/-, p53-/-) Cells (AID 2666).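 Note: percent of cells scored positive for phospho-rpS6 Ser235/236 immunostaining by imaging.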 The settings on record: series mostly up to 38.3 µM. The gist of the method: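 Tsc2-/-, p53-/- MEFs (empty-vector stable) grown in DMEM + 10% FBS were exposed to compounds for 24 hrs at 37 degree Celsius, fixed, and stained with Alexa-488 anti-phospho-rpS6 Ser235/236 plus Hoechst. Imaging gave the percentage of positive cells per well.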

Experiment [16] has as its target RecQ-like DNA helicase BLM (Homo sapiens) (UniProt P54132). Nature of the experiment: qHTS Validation Assay for Inhibitors of Bloom's syndrome helicase (BLM) (AID 2364).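 Note: plate controls were DMSO vehicle for no effect and enzyme-free control for full effect.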 The conditions noted are these: BLM helicase DNA unwinding, fluorescence, in vitro; series mostly up to 57.1 µM. The gist of the method: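 Forked 20-bp duplex substrate (200 nM, TAMRA/BHQ-2) plus 2 mM ATP added after 15 min compound preincubation with 50 nM enzyme, pH 8.0, poly(dI-dC) 2.5 ug/ml. Strand separation followed by fluorescence (525/598 nm) over 2 h, normalized to enzyme-free and DMSO controls.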

Experiment [17] is described as follows: qHTS Assay for Modulators of Human Peripheral Myelin Protein 22 (PMP22) Expression/Activity (AID 1967; active = well fitted curve in the direction sought with a large enough effect in the signal ratio; the % refers to the signal ratio;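 note: 0% = untreated cells and 100% end not stated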). The settings on record: Cell-based PMP22 reporter, dual-color luciferase ratio, mouse Pmp22 promoter in mouse Schwann cells; series mostly up to 115 µM. In outline:
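Mouse MSC80 Schwann line, Pmp22 promoter–CBG68 reporter, EF-alpha–CBR internal control. 24h compound exposure, 37 °C/5% CO2, DMEM + 10% FBS. Readout: corrected green/red luminescence ratio, normalized to untreated cells; concentration-response curves fitted and classified.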

Setting [18] is: measured here: cell count channel max response.
The mark [19] stands for this setting: measured here: lipid channel max response.

Several values for one entry are separate records, joined by “and”; a condition that tells them apart may be missing. Identical values can stand only once. Records with an inconclusive call do not appear. Activity calls are given as the source filed them. Unless noted, calls come from the whole dose curve; as a rule, active = well fitted curve in the direction sought with a large enough effect; inconclusive = small, poorly fitted or top-dose-only effect, or another doubt; inactive = no such curve, though single readings can be large; an effect the other way counts as inactive or inconclusive.

Ferritin light chain (Equus caballus), sequence (P02791 2-175 limits assumed): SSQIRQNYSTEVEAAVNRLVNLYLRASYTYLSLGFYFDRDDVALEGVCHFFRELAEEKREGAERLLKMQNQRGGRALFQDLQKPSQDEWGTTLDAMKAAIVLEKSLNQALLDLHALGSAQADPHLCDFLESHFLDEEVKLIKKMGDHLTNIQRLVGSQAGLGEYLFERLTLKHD
DNA repair nuclease/redox regulator APEX1 (Homo sapiens), sequence (P27695 whole entry, looked up): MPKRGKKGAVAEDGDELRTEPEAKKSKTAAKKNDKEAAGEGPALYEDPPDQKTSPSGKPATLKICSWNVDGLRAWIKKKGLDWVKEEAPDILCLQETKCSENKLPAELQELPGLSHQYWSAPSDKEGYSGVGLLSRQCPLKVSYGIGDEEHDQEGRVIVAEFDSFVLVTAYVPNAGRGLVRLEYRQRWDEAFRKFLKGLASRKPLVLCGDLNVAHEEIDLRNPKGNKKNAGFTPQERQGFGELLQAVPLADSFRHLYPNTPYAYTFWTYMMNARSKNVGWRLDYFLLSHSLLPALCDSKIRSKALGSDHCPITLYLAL
RecQ-like DNA helicase BLM (Homo sapiens), sequence (P54132 whole entry, looked up): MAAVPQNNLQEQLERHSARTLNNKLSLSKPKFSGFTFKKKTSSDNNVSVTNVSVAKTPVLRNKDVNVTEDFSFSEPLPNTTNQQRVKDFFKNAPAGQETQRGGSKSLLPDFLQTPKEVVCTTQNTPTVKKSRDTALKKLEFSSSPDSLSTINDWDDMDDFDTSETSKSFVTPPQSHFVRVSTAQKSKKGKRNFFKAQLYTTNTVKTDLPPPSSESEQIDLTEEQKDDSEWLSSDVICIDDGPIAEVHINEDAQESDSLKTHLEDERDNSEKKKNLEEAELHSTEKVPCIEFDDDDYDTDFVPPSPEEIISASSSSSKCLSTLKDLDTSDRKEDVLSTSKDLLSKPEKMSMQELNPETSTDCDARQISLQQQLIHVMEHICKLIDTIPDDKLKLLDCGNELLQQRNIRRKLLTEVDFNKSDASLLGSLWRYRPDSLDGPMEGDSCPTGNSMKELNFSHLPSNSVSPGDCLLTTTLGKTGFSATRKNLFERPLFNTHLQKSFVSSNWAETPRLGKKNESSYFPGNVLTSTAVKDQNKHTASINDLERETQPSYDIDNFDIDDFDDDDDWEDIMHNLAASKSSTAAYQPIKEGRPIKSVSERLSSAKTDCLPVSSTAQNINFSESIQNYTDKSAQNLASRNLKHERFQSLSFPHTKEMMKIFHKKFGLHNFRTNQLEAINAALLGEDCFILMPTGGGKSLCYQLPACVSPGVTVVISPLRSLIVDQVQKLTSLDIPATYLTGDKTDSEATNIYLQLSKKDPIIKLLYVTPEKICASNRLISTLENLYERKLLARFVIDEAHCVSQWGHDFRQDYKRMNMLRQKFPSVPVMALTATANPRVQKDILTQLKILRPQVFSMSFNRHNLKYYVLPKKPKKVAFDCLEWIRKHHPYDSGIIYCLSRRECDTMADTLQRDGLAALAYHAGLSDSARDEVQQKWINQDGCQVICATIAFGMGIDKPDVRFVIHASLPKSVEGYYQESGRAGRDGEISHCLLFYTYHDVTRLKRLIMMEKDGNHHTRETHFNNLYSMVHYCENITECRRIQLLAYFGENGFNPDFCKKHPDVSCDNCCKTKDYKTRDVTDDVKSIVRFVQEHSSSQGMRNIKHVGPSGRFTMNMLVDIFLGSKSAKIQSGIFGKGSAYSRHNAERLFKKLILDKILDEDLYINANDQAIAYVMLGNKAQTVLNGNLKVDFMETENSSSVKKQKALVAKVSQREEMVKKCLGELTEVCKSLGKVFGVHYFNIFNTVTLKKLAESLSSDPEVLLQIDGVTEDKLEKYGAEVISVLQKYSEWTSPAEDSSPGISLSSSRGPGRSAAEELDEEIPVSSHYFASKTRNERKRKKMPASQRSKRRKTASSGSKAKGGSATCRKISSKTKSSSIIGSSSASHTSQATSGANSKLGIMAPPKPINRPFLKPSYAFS

As for `O=S(=O)(O)c1cc(O)ccc1O`, in [1] (at 25.7 µM (top of the series)), the activity change, negative = inhibition is 1.28% (inactive). Besides, the max response in experiment [1] (setting [18]) was determined as 11.8%; in experiment [1] (setting [19]), 12.6%.
For `O=C(O)c1cc[c]([Hg][Cl])cc1`, the activity change, negative = inhibition in experiment [1] (at 57.5 µM (top of the series)) was 1.37% (inactive). Moreover, the max response is -16.6% in experiment [1] (setting [18]) and -15.1% in [1] (setting [19]). Besides, the Potency entry in experiment [2], in experiment [3], in experiment [4], in experiment [13], in experiment [14] and in experiment [15] was “inactive” throughout. The Potency in [5] was 3160 nM (active); in experiment [6] it was 2510 nM (active); in [7], 2240 nM (active); in experiment [8] it was 1120 nM (active); in experiment [9], 11200 nM (active); in experiment [10], 1410 nM (active). Moreover, the Potency in experiment [11] was 5010 nM (active). Further, in experiment [12], the compound was classed as inactive.
On to `CCCC(C)C1(CC)C(=O)NC(=O)NC1=O` (centres undefined), for which the activity change, negative = inhibition in [1] (at 57.5 µM (top of the series)) is 5.49% (inactive). Moreover, the max response is -11.5% in experiment [1] (setting [18]) and -3.32% in [1] (setting [19]).
`CC1OC1P(=O)(O)O` (centres undefined): in experiment [1] (at 57.5 µM (top of the series)), the activity change, negative = inhibition was 3.73% (inactive). Moreover, the max response in experiment [1] (setting [18]) was 11.8%; in experiment [1] (setting [19]), 19.6%. Besides, the Potency result in experiment [2], in experiment [3], in experiment [4], in experiment [5], in [6] and in [7] was “inactive” each time. For the same compound, the Potency result in experiment [8], in experiment [9], in [10], in experiment [11] and in experiment [13] was “inactive” each time. The compound was called inactive in [12].
On to `NC(N)=NOCC[C@H](N)C(=O)O`, for which the activity change, negative = inhibition in experiment [1] (at 25.7 µM (top of the series)) is -2.42% (inactive); in experiment [1] (at 57.5 µM (top of the series)) it was -0.661% (inactive) and -1.31% (inactive). The max response in [1] (setting [18]) was -2.62% and 0.126% and 38.5%; in [1] (setting [19]) it was -6.68% and -0.879% and 37%. The Potency result in experiment [2], in experiment [3], in experiment [4], in experiment [5], in experiment [6] and in experiment [7] was “inactive” in each case. Besides, the Potency entry in experiment [8], in [9], in [11], in experiment [13], in [14] and in experiment [15] was “inactive” throughout. The compound was classed as inactive in experiment [12].
Regarding `C[C@@H](Cc1ccccc1)NCCC(c1ccccc1)c1ccccc1`, the activity change, negative = inhibition in experiment [1] (at 25.7 µM (top of the series)) was -10.7% (inactive). Besides, the figures for the max response in [1] (setting [18]) and in experiment [1] (setting [19]) were -11.9% and -23.1%, respectively.
On to `O=[N+]([O-])c1cc(O)c(O)c([N+](=O)[O-])c1`, for which the activity change, negative = inhibition in experiment [1] (at 57.5 µM (top of the series)) is 9.72% (inactive) and 0.381% (inactive). The max response is 15.9% and 33.6% in [1] (setting [18]); 26.8% and 29.7% in experiment [1] (setting [19]). Also, the Potency entry in experiment [2], in experiment [3], in experiment [4], in experiment [5], in [6] and in experiment [7] was “inactive” throughout. For the same compound, the Potency entry in experiment [8], in experiment [9], in [10], in experiment [11], in experiment [13] and in experiment [16] was “inactive” in each case. The Potency result in experiment [14] and in experiment [15] was “inactive” throughout. For the same compound, the compound was classed as inactive in [12].
Take `N[C@@H](Cn1oc(=O)[nH]c1=O)C(=O)O`: the activity change, negative = inhibition in experiment [1] (at 57.5 µM (top of the series)) is 3.82% (inactive). Moreover, the results for the max response in experiment [1] (setting [18]) and in experiment [1] (setting [19]) were 22.6% and 26.9%, respectively. Besides, the Potency entry in experiment [2], in experiment [3], in experiment [4], in [5], in experiment [6] and in experiment [7] was “inactive” throughout. The Potency entry in experiment [8], in [9], in experiment [10], in [11], in experiment [13] and in experiment [14] was “inactive” in each case. Also, in [15], the Potency entry was “inactive”. Also, the result in experiment [17] and in experiment [12] was inactive.
